Here are results for five molecules from PubChem BioAssay.

Structures are written as SMILES. Records with an inconclusive call do not appear. Activity calls are given as the source filed them.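 The calls were made as follows, unless noted: active = viability loss from added drug above about 55%, and viability with drug at most 40%, in both replicates (limit read from the data, passing the limit was not always enough); inconclusive = both conditions met in only one replicate; inactive = neither replicate meets both conditions.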

Assay [1] in a line: Her2 expression decrease, cell viability multiplex – SKBR3 breast tumor cells, AlphaScreen, ATP viability, primary screen (AID 461;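 active = Her2 level under about 52% in both replicate screens, with viability over 70% of control, limit read from the data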;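 as to Her2 level: lower value means less Her2 protein in the cells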;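 as to viability: percent of carrier control wells set as 100% viability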). The conditions noted are these: SKBR3 Her2 protein level, 18-24 h, measured here: SKBR3 viability, ATP luminescence, at 10 µM.
The target in assay [2] is Receptor tyrosine-protein kinase erbB-2 (Homo sapiens) (UniProt P04626). The assay is described as above. Particulars: 18-24 h, at 10 µM, stronger effect = lower value.
Sequence of Receptor tyrosine-protein kinase erbB-2 (Homo sapiens) (P04626 whole entry, looked up): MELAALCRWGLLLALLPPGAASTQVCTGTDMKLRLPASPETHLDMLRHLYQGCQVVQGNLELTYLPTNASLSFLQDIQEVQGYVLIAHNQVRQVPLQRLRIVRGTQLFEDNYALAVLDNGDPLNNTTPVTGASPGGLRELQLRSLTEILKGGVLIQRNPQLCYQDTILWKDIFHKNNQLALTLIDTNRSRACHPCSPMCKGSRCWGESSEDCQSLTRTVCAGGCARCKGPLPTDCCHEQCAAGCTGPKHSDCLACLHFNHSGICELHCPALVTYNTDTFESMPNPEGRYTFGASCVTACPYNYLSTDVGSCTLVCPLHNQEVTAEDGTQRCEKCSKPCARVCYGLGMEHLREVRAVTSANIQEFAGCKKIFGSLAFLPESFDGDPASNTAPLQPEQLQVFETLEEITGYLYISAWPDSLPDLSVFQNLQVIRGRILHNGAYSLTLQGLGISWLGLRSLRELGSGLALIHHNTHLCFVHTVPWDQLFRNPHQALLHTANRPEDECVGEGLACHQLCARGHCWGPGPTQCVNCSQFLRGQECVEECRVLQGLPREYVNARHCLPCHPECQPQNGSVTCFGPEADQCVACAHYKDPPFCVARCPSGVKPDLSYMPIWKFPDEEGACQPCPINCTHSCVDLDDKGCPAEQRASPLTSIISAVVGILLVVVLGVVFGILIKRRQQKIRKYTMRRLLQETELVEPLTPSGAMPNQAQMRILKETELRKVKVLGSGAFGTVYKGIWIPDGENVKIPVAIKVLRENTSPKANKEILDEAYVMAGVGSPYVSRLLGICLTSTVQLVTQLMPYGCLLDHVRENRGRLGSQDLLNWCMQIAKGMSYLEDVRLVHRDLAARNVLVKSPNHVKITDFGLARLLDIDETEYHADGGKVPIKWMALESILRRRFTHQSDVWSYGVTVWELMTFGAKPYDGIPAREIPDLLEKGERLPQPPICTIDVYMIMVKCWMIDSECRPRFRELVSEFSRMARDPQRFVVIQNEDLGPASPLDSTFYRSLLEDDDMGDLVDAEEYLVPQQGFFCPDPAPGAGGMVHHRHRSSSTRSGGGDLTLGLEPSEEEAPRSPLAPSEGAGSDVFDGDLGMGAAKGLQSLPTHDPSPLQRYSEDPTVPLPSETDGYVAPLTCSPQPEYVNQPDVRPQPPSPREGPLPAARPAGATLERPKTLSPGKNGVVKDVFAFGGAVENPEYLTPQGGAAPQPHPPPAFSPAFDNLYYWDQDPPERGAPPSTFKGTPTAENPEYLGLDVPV
Assay [3] can be described thus: reduced viability of SK-BR-3 breast cancer cells – cell-based, 24 h, human, pilot screen (AID 572;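 active = viability at or below 10% of carrier control in both of two separate runs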;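 also: compound exposure lasted between 18 and 24 h rather than exactly 24 h; 100% = carrier-treated control wells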). The conditions noted are these: SK-BR-3 viability, CellTiter-Glo luminescence, at 10 µM, stronger effect = lower value.
Assay [4] is described as follows: HUVEC growth inhibition – cell-based, human, primary screen (AID 575;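 active = viability at or below 30% in both replicate assays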;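 also: 100% = median of untreated cell wells with 0.1% DMSO on each plate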). The conditions noted are these: HUVEC proliferation, CellTiter-Glo luminescence, 72 h; at 10 µM; stronger effect = lower value.
Assay [5] in a line: H69AR cell proliferation blockers – human, duplicate replicates, primary screen (AID 580;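 active = viability at or under a set limit in both replicates, limit being median viability minus 3 SD, cut at about 48% in these data, passing the limit was not always enough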;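 also: 100% = mean luminescence of untreated wells and 0% = no signal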). The conditions noted are these: H69AR lung tumor cells viability, ATP luminescence, 72 h; at 10 µM; stronger effect = lower value.
The nature of assay [6]: MRP1 drug-resistance reversers in H69AR cells – cell-based, doxorubicin co-treatment, pilot screen (AID 601). Particulars: CellTiter-Glo, 72 h, at 10 µM; for differential viability (reversal): stronger effect = higher value.
The nature of assay [7]: yeast transport mutant growth inhibition pilot in 384-well plates, post-Golgi transport modulator project (AID 636; in the data active = inhibition above about 31%). Particulars: absorbance 615 nm, about 18 h, stronger effect = higher value.
Assay [8] in a line: growth suppression of yeast trafficking mutant, preliminary HTS, modulators of trafficking downstream of Golgi apparatus project, 1536-format plate, OD 615 nm (AID 637; in the data active = inhibition above about 30%). The conditions noted are these: yeast transport mutant growth, absorbance 615 nm, 18 h; stronger effect = higher value.
A short description of assay [9]: S. cerevisiae growth inhibition in permissive medium (OD615), pilot counter-assay for S. cerevisiae lifespan shortening project, permissive growth control (AID 705;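 active = growth inhibition above 25% in both replicates, a cutoff set 3 SD above the mean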). Particulars: OD615, 24 h, at 10 µM, stronger effect = higher value.
Assay [10] in a line: S. cerevisiae growth inhibition in restrictive medium, OD615, pilot screen, restrictive growth control, yeast lifespan reduction project (AID 706;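 active = growth inhibition above a set limit, 3 SD over mean compound inhibition, in both replicates, cut at about 43% in these data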;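 also: modified DeaD lifespan yeast strain shifted to restrictive glucose medium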). The conditions noted are these: OD615, 48 h, at 10 µM, stronger effect = higher value.
The nature of assay [11]: doxorubicin toxicity protection in MRP-1 cells – H69AR cells, CellTiter-Glo, duplicate, MRP-1 activator project, pilot screen (AID 807;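 active = viability increase at or above a cutoff of the median across tested compounds plus 3 SD, cut at about 8.5% in these data, passing the limit was not always enough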;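 also: compound pretreatment 18-22 h then 72 h combined with doxorubicin; 0% = doxorubicin alone and 100% = vehicle without doxorubicin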). The conditions noted are these: H69AR viability with doxorubicin, CellTiter-Glo luminescence; at 10 µM; stronger effect = higher value.
Assay [12] is described as follows: viability of HCT116 without oncogenic beta-catenin – human colon tumor cells, pilot screen (AID 823;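 active = cell viability at or below a set limit in both duplicate runs, the limit being the all-compound median minus 4 SD, cut at about 23% in these data, passing the limit was not always enough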;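 also: 0% = wells killed by 20 µM Hyamine and 100% = untreated DMSO cell wells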). Particulars: HCT116 beta-catenin knockout viability, CellTiter-Glo, 60 h; at 10 µM; stronger effect = lower value.
Assay [13] is described as follows: viability of PTEN-null HCT116 cells – cell-based, HCT116 clonal line, CellTiter-Glo, pilot screen (AID 824;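 active = viability at or below 27.92% in each of two runs, the all-compound median minus 4 SD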;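 also: 0% = 20 µM Hyamine control and 100% = vehicle cell control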). Particulars: HCT116 PTEN-deleted viability, 60 h, at 10 µM, stronger effect = lower value.
Assay [14] can be described thus: RAM pathway blockade in budding yeast – dse1pr::URA3 reporter, 5-FOA selection, pilot screen (AID 869;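 active = inhibition over a set limit, the all-compound mean plus 3 SD, in both replicate runs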;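 also: 0% = DMSO wells with no growth and 100% = 10 µM 1-NA-PP1 with full growth; RAM network block rescues cells from 5-FOA so hits raise OD615 growth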). Particulars: S. cerevisiae dse1pr::URA3 5-FOA growth, OD615, 2 d; at 10 µM; stronger effect = higher value; strain carries analog-sensitive mutant Cbk1 kinase.
Assay [15] is described as follows: RAM signaling pathway blockade in yeast – S. cerevisiae, Pdr1DBD-CYC8 efflux-inhibited sensitized strain, primary screen (AID 1298;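 active = RAM network inhibition above 8.4% in each of two replicates, 3 SD over the compound average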;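 also: 0% = DMSO untreated cells without growth and 100% = 10 µM 1-NA-PP1 full growth; higher means more yeast growth rescued from 5-FOA killing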). Particulars: S. cerevisiae cbk1-as DSE1-URA3 strain, 5-FOA growth OD615, 2 d; at 50 µM; stronger effect = higher value.
[16] abbreviates: H69AR cells + 2 uM doxorubicin, measured here: viability with 2 uM doxorubicin, stronger effect = lower value.
[17] abbreviates: H69AR cells, compound alone cytotoxicity.

As to `Cc1nc2c(-c3ccccc3)c(C)nn2c(C)c1CCC(=O)NCc1ccco1`, the viability was 101% in assay [1]; 101% (inactive) in assay [3]; 88.2% (inactive) in assay [4]; 90.8% (inactive) in [5]; 76.6% in assay [6] (setting [16]); 90.8% in [6] (setting [17]). Besides, the results for the viability in assay [12] and in [13] were 98.9% (inactive) and 101% (inactive), respectively. Also, the Her2 level in [2] is 100% (inactive). Moreover, the differential viability (reversal) in assay [6] (H69AR cells + 2 uM doxorubicin) was 14.2% (inactive). For the same molecule, the results for the inhibition in [7], in assay [8] and in assay [14] were -0.9% (inactive), -2.5% (inactive) and 1.4% (inactive), respectively. Also, the growth inhibition in assay [9] was -4.98% (inactive); in assay [10] it was 5.46% (inactive). Further, in assay [11], the viability increase was -3.51% (inactive). The RAM network inhibition in [15] was 5.36% (inactive).

On to `COc1ccc(C2CC(c3ccc(C)cc3)Nc3ncnn32)cc1` (stereo not given), for which the viability in assay [1] is 106%; in assay [3] it was 106% (inactive); in [4], 105% (inactive); in assay [5], 101% (inactive); in assay [6] (setting [16]) it was 86.1%; in assay [6] (setting [17]), 101%. Also, the viability in [12] is 104% (inactive); in [13], 88.7% (inactive). Moreover, in [2], the Her2 level is 96.5% (inactive). For the same molecule, the differential viability (reversal) in assay [6] (H69AR cells + 2 uM doxorubicin) was 14.9% (inactive). The inhibition in assay [7] was -0.27% (inactive); in assay [8], 3.28% (inactive); in [14], 1.41% (inactive). The growth inhibition is 2% (inactive) in assay [9] and 20% (inactive) in assay [10]. In [11], the viability increase was -0.88% (inactive). Moreover, the RAM network inhibition in [15] is 0.05% (inactive).

In the case of `O=C(Nc1ccc(N2CCCC2)cc1)c1ccc(Br)o1`, the viability was 93.5% in assay [1]; 93.5% (inactive) in [3]; 94.3% (inactive) in assay [4]; 101% (inactive) in [5]; 85.2% in assay [6] (setting [16]); 101% in assay [6] (setting [17]). The viability was 94% (inactive) in assay [12] and 92.3% (inactive) in assay [13]. For the same molecule, the Her2 level in [2] was 93.5% (inactive). Besides, the differential viability (reversal) in assay [6] (H69AR cells + 2 uM doxorubicin) is 15.6% (inactive). Besides, the inhibition in assay [7] was 0.27% (inactive); in assay [8], 1.97% (inactive); in assay [14] it was 3.5% (inactive). Besides, the growth inhibition in [9] is 3.95% (inactive); in assay [10], 14.9% (inactive). Besides, the viability increase in assay [11] was -0.48% (inactive). Also, in assay [15], the RAM network inhibition is 6.03% (inactive).

On to `CCOC(=O)CSc1nnc(Cn2c(=O)sc3ccccc32)n1C`, for which the viability is 96% in [1]; 96% (inactive) in [3]; 87% (inactive) in [4]; 96.7% (inactive) in assay [5]; 85.5% in [6] (setting [16]); 96.7% in assay [6] (setting [17]). The viability is 107% (inactive) in assay [12] and 106% (inactive) in assay [13]. Further, in [2], the Her2 level is 94% (inactive). For the same molecule, in assay [6] (H69AR cells + 2 uM doxorubicin), the differential viability (reversal) is 11.1% (inactive). Moreover, the inhibition in assay [7] is 3.33% (inactive); in [8], -2.5% (inactive); in assay [14], 0.27% (inactive). For the same molecule, the growth inhibition in assay [9] is 1.56% (inactive); in assay [10] it was 7.89% (inactive). For the same molecule, the viability increase in assay [11] was 1.76% (inactive). Further, the RAM network inhibition in [15] was 3.51% (inactive).

For the molecule `CN1CCN(CC(=O)N2c3ccccc3C(C)(c3ccccc3)CC2(C)C)CC1` (stereo not given), the viability in assay [1] was 87%; in [3], 87% (inactive); in [4], 78.8% (inactive); in [5] it was 65.8% (inactive); in [6] (setting [16]), 97.1%; in assay [6] (setting [17]), 65.8%. Besides, the viability in assay [12] was 49.1% (inactive); in assay [13] it was 50.7% (inactive). Further, the Her2 level in assay [2] is 103% (inactive). Further, the differential viability (reversal) in assay [6] (H69AR cells + 2 uM doxorubicin) was -31.3% (inactive). Besides, the inhibition is -0.38% (inactive) in [7], 2% (inactive) in [8] and 0.685% (inactive) in assay [14]. The growth inhibition in assay [9] was -9.57% (inactive); in assay [10], -2.67% (inactive). Also, the viability increase in assay [11] was -6.54% (inactive). Moreover, in [15], the RAM network inhibition is 1.99% (inactive).
